Data on 44 compounds can be found in PMC4336329 (PLoS ONE, 2015).

Each structure is given as a SMILES string. Hit rate of the full screen: of about 310,000 compounds, about 14,000 (4.5%) showed an effect of 50% or more. Effects have a minus sign here. This excerpt belongs to a sample that is enriched for strong results.
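Further: peak tail current of the secondary pulse compared with the same well before compound.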

For this test, the target named is human ether-à-go-go-related gene (hERG) potassium channel (human, UniProt Q12809). Description: primary screen, population patch clamp on CHO cells stably expressing hERG; higher = less effect of the substance.
human ether-à-go-go-related gene (hERG) potassium channel, sequence (Q12809 whole entry, looked up): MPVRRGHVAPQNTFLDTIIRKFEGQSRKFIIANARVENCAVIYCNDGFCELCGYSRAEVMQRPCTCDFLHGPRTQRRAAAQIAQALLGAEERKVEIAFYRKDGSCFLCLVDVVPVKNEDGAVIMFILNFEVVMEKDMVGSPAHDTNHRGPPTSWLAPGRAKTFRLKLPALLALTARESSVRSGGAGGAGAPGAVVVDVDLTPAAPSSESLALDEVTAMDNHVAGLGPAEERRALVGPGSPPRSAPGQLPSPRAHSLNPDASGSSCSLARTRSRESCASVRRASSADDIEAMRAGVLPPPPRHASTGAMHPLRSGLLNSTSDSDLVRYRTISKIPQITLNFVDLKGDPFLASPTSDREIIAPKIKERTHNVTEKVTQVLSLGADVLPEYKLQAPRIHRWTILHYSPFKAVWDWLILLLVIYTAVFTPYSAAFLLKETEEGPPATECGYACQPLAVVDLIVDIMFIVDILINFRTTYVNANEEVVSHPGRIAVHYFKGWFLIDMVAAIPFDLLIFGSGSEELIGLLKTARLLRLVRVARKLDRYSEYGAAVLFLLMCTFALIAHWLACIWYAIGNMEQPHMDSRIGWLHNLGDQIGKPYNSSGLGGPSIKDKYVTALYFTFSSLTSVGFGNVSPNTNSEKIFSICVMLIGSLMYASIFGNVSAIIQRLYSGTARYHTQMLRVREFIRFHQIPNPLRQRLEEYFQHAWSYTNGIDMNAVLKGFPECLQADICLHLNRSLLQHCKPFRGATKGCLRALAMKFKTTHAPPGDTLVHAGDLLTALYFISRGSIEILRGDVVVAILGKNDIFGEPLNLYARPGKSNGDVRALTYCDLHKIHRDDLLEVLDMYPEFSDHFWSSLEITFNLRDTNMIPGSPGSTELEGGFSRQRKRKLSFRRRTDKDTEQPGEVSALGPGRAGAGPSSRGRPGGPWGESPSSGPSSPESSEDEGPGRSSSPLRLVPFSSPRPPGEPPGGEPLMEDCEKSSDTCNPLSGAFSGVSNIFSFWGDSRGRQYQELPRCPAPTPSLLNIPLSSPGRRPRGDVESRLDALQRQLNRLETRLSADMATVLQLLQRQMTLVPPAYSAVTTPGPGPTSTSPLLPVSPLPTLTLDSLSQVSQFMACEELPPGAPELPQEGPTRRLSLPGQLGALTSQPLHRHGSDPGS
`O=C(CSc1nc(=O)n2ccccc2n1)N1CCN(c2ccccc2)CC1`: the “hERG current change (%, negative = inhibition) at 10uM” value is -27.7%.
For the compound `COc1ccc(NC(=O)/C(=C\c2ccc(OS(=O)(=O)c3ccc(C)cc3)cc2)NC(=O)c2ccccc2)cc1`, the “hERG current change (%, negative = inhibition) at 10uM” value is recorded as 17.1%.
With `CN(C)c1cc(-c2ccc(Cl)cc2)oc(=O)c1Cl` the figure was -6.67%; with `Cc1ccc(N(CC(O)COCc2ccco2)S(=O)(=O)c2ccc(C)cc2)cc1` (centres unmarked), -11.1%.
For `CC(CC(=O)N1CCN(c2ccc(C(F)(F)F)cn2)CC1)n1ccnc1` (centres unmarked) the value was -66.2%; for `CN(C)c1ccc(CN(C(=O)COc2ccc(F)cc2)C2CCS(=O)(=O)C2)cc1` (centres unmarked), -16.6%.
On to `CCOC(=O)N1CCN(C(=O)c2csc3c2CCCCC3)CC1`, for which the “hERG current change (%, negative = inhibition) at 10uM” value was 8.08%.
With `NC(=O)C1CCN(C(=O)CN(c2ccc3c(c2)OCCO3)S(=O)(=O)c2ccccc2)CC1` the figure was -18%; with `CCOc1ccccc1NC(=O)CCCCCN1C(=O)[C@@H]2Cc3ccccc3CN2C1=O`, -42.6%; with `CC1(C)CC(N2CCC(=O)NC2=S)CC(C)(C)N1`, 3.04%.
Turning to `COc1ccc(OCCNC(=S)Nc2cccc3ccccc23)cc1`, the “hERG current change (%, negative = inhibition) at 10uM” value was 3.79%.
With `O=C(Nc1ccc(Cl)cc1)c1cc(S(=O)(=O)N2CCOCC2)cs1` the figure was -51.2%.
For `COc1ccccc1-c1cc(C(=O)Nc2c(C)n(C)n(-c3ccccc3)c2=O)no1` the value was -34.9%; for `CCOC(=O)c1[nH]c2ccc(OCC)cc2c1NC(=O)CN1CCCC(C)C1` (centres unmarked), -18.3%.
For `CC(=O)Nc1ccc2nc(-c3cccn3C)[nH]c2c1` the value was 12.8%.
For the compound `COc1ccc(C(=O)N2CCN(C3CCCCC3)CC2)c(OC)c1`, the “hERG current change (%, negative = inhibition) at 10uM” value is -73.6%.
For `CC1CCC/C(=C\Nc2ccc(O)cc2)C1=O` (centres unmarked) the value was -0.0111%; for `CCN1C(=O)/C(=C/c2cnn(CC)c2C)SC1=S`, 5.73%; for `CCN1CCN(C(=O)c2nn(-c3ccccc3)c(=O)c3ccccc23)CC1`, -2.92%.
Take `CCOC(=O)C1=CC[C@H]2c3c(c4ccccc4n3C)C[C@H]1N2C`: the “hERG current change (%, negative = inhibition) at 10uM” value is 3.88%.
For `C/C(CC(=O)Nc1ccccc1)=N\NC(=O)COc1ccc(C)cc1Br` the value was 2.14%; for `O=P(Oc1ccccc1)(Oc1ccccc1)c1ccccc1`, -21.8%.
Regarding `COc1ccc(Cl)cc1NC(=S)N(Cc1cccnc1)Cc1ccco1`, the “hERG current change (%, negative = inhibition) at 10uM” value is -73.8%.
Turning to `COc1ccc(CCNC(=O)C2CCN(Cc3nc(-c4ccccc4C)oc3C)CC2)cc1OC`, the “hERG current change (%, negative = inhibition) at 10uM” value was -79.2%.
For `COc1ccc(C(=O)C2CCCN(Cc3cccn3-c3ccccn3)C2)c(OC)c1` (centres unmarked) the value was -74.6%.
With `Cc1cc(=O)oc2cc(OC(C)C(=O)NCCCn3ccnc3)ccc12` (centres unmarked) the figure was 9.44%.
As for `CCC1CCCCN1C(=O)c1cc(COc2ccc3ncccc3c2)on1` (centres unmarked), the “hERG current change (%, negative = inhibition) at 10uM” value was 0.129%.
With `N#Cc1ccccc1OCC(=O)NNC(=O)c1ccncc1` the figure was 9.65%; with `O=c1cc(-c2ccc(O)cc2)oc2ccccc12`, 16.1%.
For `COc1ccc(C(=O)N2CCCC(CNC(=O)c3ccc(F)cc3)C2)cc1OC` (centres unmarked) the value was 3.14%.
For `COc1ccc(-c2noc3c2-c2nc(-c4cccc(C)c4)sc2CC3)cc1`, the “hERG current change (%, negative = inhibition) at 10uM” value is recorded as 7.57%.
For `CCOC(=O)NC(N(O)c1cccc(Cl)c1)C(Cl)(Cl)Cl` (centres unmarked) the value was -74.2%.
Take `O=C(NCCC(=O)N(Cc1ccco1)Cc1cccs1)c1ccccc1Cl`: the “hERG current change (%, negative = inhibition) at 10uM” value is recorded as -16.5%.
With `Cc1sc(NC(=O)c2ccco2)c(C(c2cccnc2)N2CCCC2)c1C` (centres unmarked) the figure was -8.45%.
For `COc1ccc(N2CCN(C(=O)CNC(=O)Cc3ccc(Cl)cc3)CC2)cc1` the value was -8.38%; for `Cc1ccc(SCC(=O)NCCCN2CCOCC2)cc1`, 15%; for `Cl.Fc1ccccc1COc1ccccc1CNCc1ccncc1`, -44%.
In the case of `N/C(=N\OC(=O)c1ccccc1)c1ccn[nH]1`, the “hERG current change (%, negative = inhibition) at 10uM” value is reported as -1.07%.
With `CCn1c(SCc2ccc(F)cc2)nnc1-c1nn(-c2ccccc2)ccc1=O` the figure was -35.1%; with `COc1ccc(-c2c3c(=O)n(C)c(=O)n(C)c3cn2N2CCOCC2)cc1`, -52.3%.
With `COc1cccc(C(c2nnnn2Cc2ccc(F)cc2)N2CCC(C(N)=O)CC2)c1OC` (centres unmarked) the figure was -24.8%; with `CN(C)C(CNC(=O)CCc1nc2cc(Cl)ccc2n(Cc2ccccc2)c1=O)c1ccccc1` (centres unmarked), -81.1%.
For `CCCC(=O)Nc1cc(-c2nnc(OC)c3ccccc23)ccc1N1CCCCC1` the value was -36.3%.
Take `CCN1CCN(S(=O)(=O)c2ccc(C)c([N+](=O)[O-])c2)CC1`: the “hERG current change (%, negative = inhibition) at 10uM” value was -0.352%.
